The results in this text go back to PubChem BioAssay.

The source made the active and inactive calls.

Assay [1] relates to Plasmodium falciparum Sir2 (PF13_0152, Sir2A). The assay can be described thus: Plasmodium falciparum Sir2A binding compounds – biochemical, small-molecule microarray, 635 nm fluorescence, primary screen (AID 1098).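 Also: score merges spot fluorescence intensity with its signal-to-noise ratio.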 Conditions: fluorescence 635 nm, higher = more signal.
Assay [2] in a line: probe aDKK1 binding to arrayed compounds – biochemical, biotinylated probe, 635/667 nm fluorescence, primary screen (AID 1099).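 Also: score merges 667nm spot fluorescence with signal to noise across triplicate slides.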 Conditions: small-molecule microarray, higher = more signal.
A short description of assay [3]: probe aCHRDL2 binding to arrayed compounds – biochemical, biotinylated probe, 635/667 nm fluorescence, primary screen (AID 1100). The note with it: small-molecule microarray, higher = more signal.
Assay [4] can be described thus: change in splice reporter luminescence, either direction, cell-based, HEK293, spliceosome inhibition project, primary screen (AID 1101).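 Also: HEK293 cells carrying a splicing-competent luciferase reporter gene; test concentration not given here.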 Conditions: HEK293 splicing luciferase reporter, 24 h, higher = more signal, called active from +8 up or from −8 down.
The target of assay [5] is Fibroblast growth factor 10 (Homo sapiens) (UniProt O15520). The assay can be described thus: compounds binding fibroblast growth factor 10 – biochemical, small-molecule microarray, 635 nm fluorescence, primary screen (AID 1102). The note with it: FGF10 binding, fluorescence 635 nm, higher = more signal.
Sequence of Fibroblast growth factor 10 (Homo sapiens) (O15520 whole entry, looked up): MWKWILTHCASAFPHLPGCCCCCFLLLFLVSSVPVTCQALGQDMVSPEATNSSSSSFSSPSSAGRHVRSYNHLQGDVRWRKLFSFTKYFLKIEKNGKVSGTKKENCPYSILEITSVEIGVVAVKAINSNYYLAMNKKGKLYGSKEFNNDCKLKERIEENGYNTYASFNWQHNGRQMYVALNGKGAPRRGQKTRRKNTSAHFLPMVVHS
In assay [6] the test system is glycogen synthase kinase-3 (GSK3A per assay name; protocol says GSK3B). The assay can be described thus: compounds binding glycogen synthase kinase-3 – biochemical, small-molecule microarray, 635 nm fluorescence, GSK3A, primary screen (AID 1103). Also: the record names both GSK3A and GSK3B. Conditions: fluorescence 635 nm, higher = more signal.
The target of assay [7] is Epidermal growth factor receptor (Homo sapiens) (UniProt P00533). Put plainly: compounds binding epidermal growth factor receptor – biochemical, small-molecule microarray, 635 nm fluorescence, primary screen (AID 1104).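 Also: score merges 667 nm emission intensity with spot signal to noise over triplicate slides.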 The note with it: EGFR binding, higher = more signal.
Sequence of Epidermal growth factor receptor (Homo sapiens) (P00533 whole entry, looked up): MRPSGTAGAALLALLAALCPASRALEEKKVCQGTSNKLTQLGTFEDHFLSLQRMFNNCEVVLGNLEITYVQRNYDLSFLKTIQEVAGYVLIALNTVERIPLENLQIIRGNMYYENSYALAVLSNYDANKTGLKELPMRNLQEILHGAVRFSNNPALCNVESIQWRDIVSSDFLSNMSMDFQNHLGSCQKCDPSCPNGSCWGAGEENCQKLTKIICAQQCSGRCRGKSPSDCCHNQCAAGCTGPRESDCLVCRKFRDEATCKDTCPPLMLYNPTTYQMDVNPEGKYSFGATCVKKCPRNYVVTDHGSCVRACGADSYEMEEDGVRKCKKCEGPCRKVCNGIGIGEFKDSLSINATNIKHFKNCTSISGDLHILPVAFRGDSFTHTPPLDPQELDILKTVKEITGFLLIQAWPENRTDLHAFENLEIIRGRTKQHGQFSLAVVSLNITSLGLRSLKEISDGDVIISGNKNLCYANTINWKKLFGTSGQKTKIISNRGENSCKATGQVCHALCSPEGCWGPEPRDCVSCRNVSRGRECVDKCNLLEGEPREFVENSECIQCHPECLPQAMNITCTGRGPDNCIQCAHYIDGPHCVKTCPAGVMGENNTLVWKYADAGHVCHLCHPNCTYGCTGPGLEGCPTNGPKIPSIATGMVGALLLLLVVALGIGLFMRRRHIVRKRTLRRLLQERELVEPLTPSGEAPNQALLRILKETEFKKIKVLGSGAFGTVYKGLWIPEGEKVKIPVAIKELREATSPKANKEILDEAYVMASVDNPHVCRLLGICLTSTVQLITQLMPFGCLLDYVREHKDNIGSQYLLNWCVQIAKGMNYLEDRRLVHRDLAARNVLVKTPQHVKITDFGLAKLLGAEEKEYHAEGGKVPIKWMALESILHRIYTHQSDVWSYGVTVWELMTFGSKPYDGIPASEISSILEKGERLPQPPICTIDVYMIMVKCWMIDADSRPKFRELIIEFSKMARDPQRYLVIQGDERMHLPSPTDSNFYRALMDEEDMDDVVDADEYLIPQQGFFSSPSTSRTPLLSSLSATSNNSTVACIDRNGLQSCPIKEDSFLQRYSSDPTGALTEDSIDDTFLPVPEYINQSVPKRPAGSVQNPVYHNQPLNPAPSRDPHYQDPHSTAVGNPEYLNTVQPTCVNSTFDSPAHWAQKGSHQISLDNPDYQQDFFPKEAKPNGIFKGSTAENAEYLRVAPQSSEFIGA
Assay [8] concerns the target Follistatin-related protein 3 (Homo sapiens) (UniProt O95633). Put plainly: compounds binding follistatin-related protein 3 – biochemical, small-molecule microarray, 635 nm fluorescence, primary screen (AID 1105).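 Also: score merges emission near 667 nm and signal to noise per printed spot across three slides.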 Conditions: FSTL3 binding, higher = more signal.
The target in assay [9] is Dickkopf-related protein 1 (Homo sapiens) (UniProt O94907). Put plainly: small molecules binding DKK1 protein – biochemical, small-molecule microarray, 635 nm fluorescence scan, primary screen (AID 1106).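 Also: score merges emission near 667 nm with signal to noise over three replicate slides.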 Conditions: higher = more signal.
Sequence of Dickkopf-related protein 1 (Homo sapiens) (O94907 whole entry, looked up): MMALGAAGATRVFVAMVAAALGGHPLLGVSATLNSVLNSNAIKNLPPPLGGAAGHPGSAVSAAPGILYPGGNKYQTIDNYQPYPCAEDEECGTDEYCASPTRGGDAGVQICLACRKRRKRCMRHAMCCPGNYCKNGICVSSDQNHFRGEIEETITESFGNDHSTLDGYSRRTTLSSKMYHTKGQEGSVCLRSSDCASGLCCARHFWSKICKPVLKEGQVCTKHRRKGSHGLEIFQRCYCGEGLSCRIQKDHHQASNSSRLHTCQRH
For assay [10], the system named is Inhibin beta A chain (activin A). Put plainly: small molecules binding activin A – biochemical, small-molecule microarray, 635 nm fluorescence scan, primary screen (AID 1107).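 Also: mouse activin A protein probed at 4.33 µg/mL on printed slides; score merges bound-protein fluorescence near 667 nm with spot signal-to-noise.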 The note with it: INHBA, higher = more signal.
Assay [11] concerns Human papillomavirus type 1a protein E7 (residues 44-93). Put plainly: small molecules binding HPV E7 44-93 – biochemical, small-molecule microarray, residues 44-93, 635 nm fluorescence, primary screen (AID 1108).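 Also: E7 fragment applied at 1 µg/mL in TBST for 1 h at 4 C; score combines spot fluorescence with its signal to noise ratio.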 The note with it: fluorescence 635 nm, higher = more signal.
Assay [12] in a line: hepatitis C replication reporter changes, two-sided – Huh7 cells, luciferase reporter, HCV replication inhibitor project, primary screen (AID 1109).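 Also: huh7 hepatoma cells harbouring a luciferase neomycin HCV replicon reporter; luciferase luminescence as measure of HCV replicon replication; test concentration not given here.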 Conditions: Huh7 HCV replicon luciferase reporter, 48 h; higher = more signal.
Assay [13] has as its target Left-right determination factor 2 (Homo sapiens) (UniProt O00292). Put plainly: small molecules binding LEFTY2 protein – biochemical, small-molecule microarray, 635 nm fluorescence scan, primary screen (AID 1110). The note with it: higher = more signal.
Assay [14] concerns the target Calmodulin-1 (Homo sapiens) (UniProt P0DP23). The assay can be described thus: small molecules binding calmodulin-1 with EGTA – biochemical, small-molecule microarray, Cy5-labelled CALM1, profiling panel (AID 1111).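 Also: labelled calmodulin applied in Tris saline Tween buffer holding calcium plus EGTA and DTT.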 The note with it: Cy5-CALM1 binding fluorescence, higher = more signal.
Assay [15] has the same target. The assay can be described thus: small molecules binding Ca-loaded calmodulin-1 – biochemical, small-molecule microarray, Cy5-labelled CALM1, plus calcium, artefact control for SMM control-protein annotation, profiling panel (AID 1112).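 Also: score merges spot fluorescence with signal to noise from triplicate slides.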 Conditions: Cy5-CALM1 binding fluorescence, higher = more signal.
Assay [16] can be described thus: probe aWnt5a binding to arrayed compounds – biochemical, biotinylated probe, 635/667 nm fluorescence, primary screen (AID 1113).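 Also: score merges 667 nm fluorescence intensity with signal-to-noise per printed feature.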 Conditions: small-molecule microarray, higher = more signal.
Assay [17] is described as follows: probe aShh binding to arrayed compounds – biochemical, biotinylated probe, 635/667 nm fluorescence, primary screen (AID 1114).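 Also: probe is biotin-labelled aShh protein from a stem cell growth factor screen; measures binding of labelled protein to compounds printed on the slide; score merges feature fluorescence at 667 nm with signal-to-noise.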 The note with it: small-molecule microarray, higher = more signal.
Assay [18] in a line: probe aNog binding to arrayed compounds – biochemical, biotinylated probe, 635/667 nm fluorescence, primary screen (AID 1115).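 Also: probe is biotinylated aNog protein used at 0.15 µg/mL for 1 h at 4 C; z-score combines 667 nm fluorescence of each spot with its signal to noise.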 Conditions: small-molecule microarray, higher = more signal.
In assay [19] the target is Torsin-1A-interacting protein 1 (Homo sapiens) (UniProt Q5JTV8). Put plainly: compound microarray binding of lysate hLAP1 – cell lysate, small-molecule microarray, COS7 lysate, 635/667 nm fluorescence, primary screen (AID 1116). Conditions: 635 nm fluorescence, higher = more signal.
Sequence of Torsin-1A-interacting protein 1 (Homo sapiens) (Q5JTV8 whole entry, looked up): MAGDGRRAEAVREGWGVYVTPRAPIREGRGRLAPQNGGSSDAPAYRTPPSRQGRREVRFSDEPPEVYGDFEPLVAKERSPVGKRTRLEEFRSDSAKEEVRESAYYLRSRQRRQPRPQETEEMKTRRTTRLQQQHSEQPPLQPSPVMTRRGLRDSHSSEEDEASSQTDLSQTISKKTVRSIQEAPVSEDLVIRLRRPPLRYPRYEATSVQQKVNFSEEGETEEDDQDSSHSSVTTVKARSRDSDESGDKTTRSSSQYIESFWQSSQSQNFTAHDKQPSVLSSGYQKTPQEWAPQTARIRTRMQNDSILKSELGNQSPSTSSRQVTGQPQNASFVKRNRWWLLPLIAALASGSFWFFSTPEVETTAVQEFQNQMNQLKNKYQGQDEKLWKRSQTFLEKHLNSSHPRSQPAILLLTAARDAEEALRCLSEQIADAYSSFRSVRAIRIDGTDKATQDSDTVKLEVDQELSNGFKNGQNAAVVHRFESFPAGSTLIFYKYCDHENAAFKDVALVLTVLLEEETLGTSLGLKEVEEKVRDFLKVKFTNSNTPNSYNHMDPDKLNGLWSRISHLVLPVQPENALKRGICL
Assay [20] has as its target Alpha-bungarotoxin (Bungarus multicinctus) (UniProt P60615). The assay can be described thus: compounds binding labelled alpha-BTX control protein – biochemical, small-molecule microarray, Alexa647 label, 635/667 nm fluorescence, artefact control for SMM control protein annotation, profiling panel (AID 1117). Conditions: alpha-BTX-A647 binding fluorescence, higher = more signal.

Sequence of Follistatin-related protein 3 (Homo sapiens) (O95633 whole entry, looked up): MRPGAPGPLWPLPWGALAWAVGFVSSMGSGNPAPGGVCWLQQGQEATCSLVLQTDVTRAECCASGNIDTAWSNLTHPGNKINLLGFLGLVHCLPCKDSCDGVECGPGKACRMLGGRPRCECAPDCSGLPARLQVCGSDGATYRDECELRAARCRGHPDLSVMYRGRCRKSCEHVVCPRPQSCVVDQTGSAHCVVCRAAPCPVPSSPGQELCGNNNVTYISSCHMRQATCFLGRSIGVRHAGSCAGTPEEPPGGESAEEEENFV
Sequence of Left-right determination factor 2 (Homo sapiens) (O00292 whole entry, looked up): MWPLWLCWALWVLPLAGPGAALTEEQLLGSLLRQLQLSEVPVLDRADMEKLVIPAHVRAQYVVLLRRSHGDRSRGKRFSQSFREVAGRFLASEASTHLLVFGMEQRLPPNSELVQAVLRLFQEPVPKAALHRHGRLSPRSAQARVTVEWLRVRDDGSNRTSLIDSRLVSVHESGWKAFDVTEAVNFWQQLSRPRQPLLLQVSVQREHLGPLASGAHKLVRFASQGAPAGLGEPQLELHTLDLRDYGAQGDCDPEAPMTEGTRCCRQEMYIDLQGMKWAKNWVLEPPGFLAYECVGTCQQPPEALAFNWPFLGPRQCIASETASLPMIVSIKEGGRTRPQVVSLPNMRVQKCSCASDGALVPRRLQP
Sequence of Alpha-bungarotoxin (Bungarus multicinctus) (P60615 whole entry, looked up): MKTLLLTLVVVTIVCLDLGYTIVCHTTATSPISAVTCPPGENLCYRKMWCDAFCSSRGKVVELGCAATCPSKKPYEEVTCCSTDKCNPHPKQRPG

`CCC(CC)C(O)C1C=CC2C(=O)N(c3ccccc3)C(=O)C2N1Nc1ccc(C#N)cc1` (stereo not given): the composite z-score in assay [1] is 0.82; in assay [2], 1.29; in assay [3], 0.705; in assay [5] it was 0.783; in [6], 1.27; in [7], 0.231. For the same compound, the composite z-score is 0.78 in [8]; -0.197 in assay [9]; 0.794 in assay [10]; 1.46 in assay [11]; 0.0717 in [13]; 1.67 in assay [14]. For the same compound, the composite z-score in assay [15] was 0.55; in assay [16], 0.275; in [17], 0.57; in [18] it was 1.78; in assay [19] it was 0.602; in [20] it was 1.08. The z-score was 1.22 (inactive) in assay [4] and 0.106 in assay [12].

As for `C=CCC(OC(C)=O)[C@@H]1[C@@H](N(Cc2ccc(-c3ccccc3)cc2)C(=O)Cc2ccc(F)cc2)c2cc(OCCCO)ccc2N1C(=O)c1ccc2ccccc2n1` (stereo not given in full), the composite z-score in assay [1] is 0.295; in assay [2], 0.0021; in [3] it was 0.531; in [5], 0.0915; in assay [6] it was -0.226; in assay [7], -0.294. In addition, the composite z-score was -0.112 in assay [8]; -0.221 in assay [9]; 1.27 in assay [10]; -0.689 in assay [11]; -0.456 in assay [13]; 0.168 in [14]. The composite z-score was 0.72 in assay [15]; -0.0125 in [16]; -0.206 in assay [17]; -0.395 in [18]; 0.79 in [19]; 0.414 in assay [20]. The figures for the z-score in [4] and in assay [12] were -0.457 (inactive) and -0.213, respectively.

Turning to `CCCCC=C[C@@H](NC(=O)c1ccco1)c1ccccc1`, the composite z-score in assay [1] was 0.276; in [2], 0.373; in [3] it was 0.557; in assay [5], 0.689; in assay [6], -0.877; in [7], 0.12. In addition, the composite z-score was 0.296 in [8]; 0.0504 in [9]; 0.809 in assay [10]; -0.244 in [11]; 0.0518 in assay [13]; 1.31 in assay [14]. Moreover, the composite z-score in assay [15] is 0.137; in [16] it was 0.0151; in assay [17], 0.356; in [18] it was 0.531; in assay [19], -0.153; in assay [20], 1.18. Besides, the z-score in [4] is 0.808 (inactive); in assay [12], -0.502.

On to `Cc1cc(C)c(C(O)C2C=CC3C(=O)N(C)C(=O)C3N2Nc2ccccc2)c(C)c1` (stereo not given), for which the composite z-score in assay [1] was 1.13; in assay [2] it was 1.84; in assay [3], 0.796; in assay [5], 0.636; in assay [6], 0.399; in assay [7], 0.745. Besides, the composite z-score in assay [8] is 0.38; in assay [9], 0.209; in [10], 1.25; in assay [11], -0.7; in assay [13], 0.627; in assay [14] it was 1.16. For the same compound, the composite z-score in [15] was -0.0299; in assay [16], 0.881; in [17], 0.365; in [18] it was 1.45; in [19], 1.23; in assay [20] it was 0.821. Moreover, the z-score in assay [4] was 0.55 (inactive); in assay [12], 0.228.

As for `O=C1[C@]2(CO)C=C(Br)[C@@H](C[C@@H]2c2ccccc2)[C@@]12CO2`, the composite z-score was 0.628 in assay [1]; 0.0144 in assay [2]; 0.0065 in assay [3]; 0.208 in [5]; -0.626 in assay [6]; -0.135 in [7]. Also, the composite z-score in [8] was 0.419; in [9], 0.357; in assay [10], 0.263; in [11], -0.728; in assay [13] it was 0.218; in [14], -0.567. Also, the composite z-score in assay [15] was -0.322; in assay [16], -0.0165; in assay [17], -0.221; in assay [18], -0.158; in [19], -0.563; in assay [20], -0.0487. Moreover, the figures for the z-score in [4] and in [12] were 0.359 (inactive) and -3.08, respectively.

On to `CCOC(=O)C[C@H]1[C@H](OC(=O)Cc2ccc3c(c2)OCO3)[C@@H](NC(=O)C2CCCCC2)c2cc(OCCCO)ccc2N1C(=O)Cc1ccc(OC)cc1`, for which the composite z-score in [1] is 0.17; in [2], -0.244; in assay [3] it was -0.214; in assay [5] it was 0.919; in assay [6], 0.646; in assay [7], 0.252. Moreover, the composite z-score was found to be 0.297 in [8]; 0.316 in assay [9]; 0.561 in [10]; 1.21 in [11]; 0.341 in [13]; 0.0855 in assay [14]. In addition, the composite z-score in assay [15] is -0.629; in [16], -0.001; in assay [17], -0.0626; in [18], -0.543; in [19] it was -0.0511; in assay [20], 0.199. Besides, the z-score was -1.6 (inactive) in [4] and -1.39 in assay [12].
